According to the supplement of paper PMC12494721:
Structures can show the parent of a compound that is named as a salt.

What was measured:
Settings in all cases: 20 µM; incubation time: 27 h, anaerobic, 37 °C;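 for the amine columns active = adjusted P below 0.05 in both replicates with a change the same way and a mean fold change under 0.8 or over 1.25; inactive = the rest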
[1] = test system: Clostridium sporogenes DSM 1664; assay: growth (OD595) fold change vs plate DMSO controls (fold change (ratio)); higher = more growth
Procedure, shortened: (§1)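 The reported measure is growth: the fold change against the median of DMSO controls on the plate. Absorbance at 595 nm from anaerobic 96-well mGAM cultures grown for 27 h at 37 °C was blank-subtracted, corrected for background with 20 µM compound solutions in water, and converted to OD with a calibration factor of 5. Fold changes above 1.5 appear as NA, and values are the mean of 2 biological replicates.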

Escherichia coli IAI1 [2] = assay: as above
Procedure, shortened: as §1

[3] = test system: Klebsiella aerogenes DSM 30053; assay: as above
Procedure, shortened: as §1

[4] = test system: Ruminococcus gnavus DSM 108212; assay: as above
Procedure, shortened: as §1

[5] = test system: Klebsiella aerogenes DSM 30053; assay: fold change of Histamine concentration vs plate DMSO controls (fold change (ratio)); higher = more amine produced, active = hit call of the paper (significant change in both replicates, either direction)
Procedure, shortened: (§2)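 Each value is the fold change relative to DMSO-only wells on the same plate. Four gut bacterial strains were grown anaerobically in mGAM at 37 °C for 27 h in 80 µL wells, starting at OD 0.1 before a 1:1 dilution, with compounds at 20 µM final (sweeteners 50 µM). Whole cultures were extracted with cold acetonitrile/methanol containing 0.1% formic acid, centrifuged, and amines were quantified by LC–triple-quadrupole MS (dynamic MRM) against external calibration curves with within-batch drift correction. Values are means of 2 biological replicates.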

[6] = test system: Clostridium sporogenes DSM 1664; assay: fold change of Tryptamine concentration vs plate DMSO controls (fold change (ratio)); higher = more amine produced, active = hit call of the paper (significant change in both replicates, either direction)
Procedure, shortened: as §2

[7] = test system: Ruminococcus gnavus DSM 108212; assay: as above
Procedure, shortened: as §2

Escherichia coli IAI1 [8] = assay: fold change of Putrescine concentration vs plate DMSO controls (fold change (ratio)); higher = more amine produced, active = hit call of the paper (significant change in both replicates, either direction)
Procedure, shortened: as §2

[9] = test system: Klebsiella aerogenes DSM 30053; assay: as above
Procedure, shortened: as §2

Escherichia coli IAI1 [10] = assay: fold change of Cadaverine concentration vs plate DMSO controls (fold change (ratio)); higher = more amine produced, active = hit call of the paper (significant change in both replicates, either direction)
Procedure, shortened: as §2

[11] = test system: Klebsiella aerogenes DSM 30053; assay: as above
Procedure, shortened: as §2

[12] = test system: Ruminococcus gnavus DSM 108212; assay: fold change of 2-Phenylethylamine concentration vs plate DMSO controls (fold change (ratio)); higher = more amine produced, active = hit call of the paper (significant change in both replicates, either direction)
Procedure, shortened: as §2

| SMILES | growth [1] | growth (Escherichia coli IAI1 [2]) | growth [3] | growth [4] | fold change of Histamine concentration [5] | fold change of Tryptamine concentration [6] | fold change of Tryptamine concentration [7] | fold change of Putrescine concentration (Escherichia coli IAI1 [8]) | fold change of Putrescine concentration [9] | fold change of Cadaverine concentration (Escherichia coli IAI1 [10]) | fold change of Cadaverine concentration [11] | fold change of 2-Phenylethylamine concentration [12] |
| --- | --- | --- | --- | --- | --- | --- | --- | --- | --- | --- | --- | --- |
| CCN(CC)c1nc(C)cc(OP(=S)(OC)OC)n1 | 1.04 | 1.01 | 0.98 | 1.13 | 1.01 (inactive) | 1.06 (inactive) | 1.06 (inactive) | 1.02 (inactive) | 0.969 (inactive) | 0.901 (inactive) | 1 (inactive) | 1.05 (inactive) |
| O=C1CC[C@@]2(O)[C@H]3Cc4ccc(O)c5c4[C@@]2(CCN3CC2CC2)[C@H]1O5 [Naltrexone hydrochloride dihydrate] |  | 0.661 | 0.69 | 0.579 | 1.03 (inactive) |  | 0.934 (inactive) | 1.02 (inactive) | 1.01 (inactive) | 0.995 (inactive) | 0.992 (inactive) | 0.896 (inactive) |
| CCCCCC[C@H]1C(=O)O[C@H](C)[C@H](NC(=O)c2cccc(NC=O)c2O)C(=O)O[C@@H](C)[C@@H]1OC(=O)CC(C)C [Antimycin A] | 1.09 | 1.03 | 1.02 | 1.15 | 0.994 (inactive) | 0.974 (inactive) | 1.04 (inactive) | 0.99 (inactive) | 0.98 (inactive) | 1.03 (inactive) | 1.01 (inactive) | 0.975 (inactive) |
| C[C@]12CC[C@H]3[C@@H](CCC4=CC(=O)CC[C@@H]43)[C@@H]1CC[C@@H]2O [Nandrolone] | 1.11 | 1.06 | 1.02 | 1.01 | 0.993 (inactive) | 1.01 (inactive) | 1.02 (inactive) | 1.04 (inactive) | 1 (inactive) | 1 (inactive) | 0.999 (inactive) | 1.03 (inactive) |
| CC[C@@H](C(=O)[C@@H](C)[C@@H](O)[C@H](C)[C@@H]1O[C@@H]([C@@H](CC)C(=O)O)CC[C@@H]1C)[C@H]1O[C@]2(C=C[C@@H](O)[C@]3(CC[C@@](C)([C@H]4CC[C@](O)(CC)[C@H](C)O4)O3)O2)[C@H](C)C[C@@H]1C [Salinomycin sodium] | 0.000863 | 1.01 | 0.976 | 0.156 | 1.02 (inactive) | 0.0211 (active) | 0.152 (active) | 0.929 (inactive) | 0.993 (inactive) | 1.01 (inactive) | 0.996 (inactive) | 0.177 (active) |
| c1ccc2c(c1)-c1cccc3cccc-2c13 [Fluoranthene] | 0.942 | 0.967 | 0.964 | 1.01 | 1.04 (inactive) | 1.01 (inactive) | 1.02 (inactive) | 0.995 (inactive) | 1.01 (inactive) | 1.01 (inactive) | 0.976 (inactive) | 1.04 (inactive) |
| c1ccc2c(c1)Nc1ccccc1S2 [Phenothiazine] | 1.09 | 0.906 | 0.937 | 1.02 | 0.931 (inactive) | 0.995 (inactive) | 1.01 (inactive) | 0.944 (inactive) | 0.953 (inactive) | 1.03 (inactive) | 0.973 (inactive) | 0.974 (inactive) |
| CN1[C@@H]2CC[C@H]1C[C@@H](OC(=O)C(CO)c1ccccc1)C2 (stereo partly drawn) [Atropine sulfate monohydrate] |  | 0.98 |  | 0.986 | 1.03 (inactive) |  | 1.01 (inactive) | 0.982 (inactive) | 1.02 (inactive) | 0.957 (inactive) | 1.02 (inactive) | 1.01 (inactive) |
| CC[C@H](C)C1O[C@]2(C=C[C@@H]1C)C[C@@H]1C[C@@H](C/C=C(\C)[C@@H](O[C@H]3C[C@H](OC)[C@@H](O[C@H]4C[C@H](OC)[C@H](NC)[C@H](C)O4)[C@H](C)O3)[C@@H](C)/C=C/C=C3\CO[C@@H]4[C@H](O)C(C)=C[C@@H](C(=O)O1)[C@]34O)O2 (stereo partly drawn) | 0.931 | 1.08 | 1.05 |  | 0.888 (inactive) | 0.823 (inactive) | 0.581 (active) | 1.05 (inactive) | 0.995 (inactive) | 1.02 (inactive) | 0.995 (inactive) | 0.654 (inactive) |
| CN1[C@@H]2CC[C@H]1C[C@@H](OC(=O)[C@H](CO)c1ccccc1)C2 [(L) Hyoscyamine] |  | 1.03 | 1.06 | 1.08 | 0.941 (inactive) |  | 1.13 (inactive) | 0.992 (inactive) | 0.94 (inactive) | 0.923 (inactive) | 1.02 (inactive) | 1.11 (inactive) |
| CCCC(Cn1cncn1)c1ccc(Cl)cc1Cl (stereo not drawn) | 0.931 | 0.973 | 1.02 | 0.977 | 1.02 (inactive) | 1.01 (inactive) | 0.984 (inactive) | 1.02 (inactive) | 1.02 (inactive) | 0.965 (inactive) | 0.997 (inactive) | 0.953 (inactive) |
| O=C(O)C(F)(F)C(F)(F)C(F)(F)C(F)(F)C(F)(F)C(F)(F)C(F)(F)F [PFOA (Perfluorooctanoic acid)] | 0.946 | 1.02 | 0.999 | 0.985 | 1.02 (inactive) | 0.979 (inactive) | 0.94 (inactive) | 1.03 (inactive) | 1 (inactive) | 1.02 (inactive) | 0.992 (inactive) | 0.878 (inactive) |
| C[CH2][Hg][S]c1ccccc1C(=O)[O-].[Na+] [Thimerosal] | 0.878 | 0.91 | 0.707 |  | 0.531 (inactive) | 0.986 (inactive) | 0.487 (active) | 0.936 (inactive) | 0.953 (inactive) | 0.896 (inactive) | 1 (inactive) | 0.496 (inactive) |
| CCC(=O)O[C@@](Cc1ccccc1)(c1ccccc1)[C@@H](C)CN(C)C [Levopropoxyphene napsylate] | 1.06 | 1.03 | 1.05 | 1.18 | 0.942 (inactive) | 1.04 (inactive) | 1.01 (inactive) | 1.03 (inactive) | 1 (inactive) | 1.03 (inactive) | 1.01 (inactive) | 1.03 (inactive) |
| C[C@]12CCC(=O)C(O)=C1CC[C@@H]1[C@@H]2CC[C@]2(C)C(=O)CC[C@@H]12 [Formestane] | 1.03 | 0.965 | 0.974 | 1.13 | 1.05 (inactive) | 0.968 (inactive) | 1 (inactive) | 1.02 (inactive) | 1.01 (inactive) | 1.01 (inactive) | 0.981 (inactive) | 1.03 (inactive) |
| C[N+]1(C)CCCC(OC(=O)C(O)(c2ccccc2)c2ccccc2)C1 (stereo not drawn) [Mepenzolate bromide] | 0.917 | 0.957 | 1.02 | 0.882 | 0.962 (inactive) | 1 (inactive) | 1.03 (inactive) | 0.871 (inactive) | 1.02 (inactive) | 1.03 (inactive) | 1.01 (inactive) | 1.02 (inactive) |
| COc1cccc(C2(O)CCCCC2CN(C)C)c1 (stereo not drawn) [Tramadol hydrochloride] | 1.04 | 0.988 | 0.985 | 1.12 | 1.04 (inactive) | 1.06 (inactive) | 0.925 (inactive) | 1.05 (inactive) | 1.02 (inactive) | 0.969 (inactive) | 1 (inactive) | 0.873 (inactive) |
| O=[N+]([O-])c1cc(C(F)(F)F)c(Cl)c([N+](=O)[O-])c1Nc1ncc(C(F)(F)F)cc1Cl | 0.825 | 0.986 | 0.991 | 1.18 | 1.07 (inactive) | 0.464 (inactive) | 0.887 (inactive) | 1.05 (inactive) | 1.05 (inactive) | 1.15 (inactive) | 1.02 (inactive) | 0.826 (inactive) |
| CCC(=O)O[C@H]1CC[C@H]2[C@@H]3CCC4=CC(=O)CC[C@]4(C)[C@H]3CC[C@]12C [Testosterone propionate] | 1.02 | 1.01 | 1.03 |  | 1.02 (inactive) | 0.993 (inactive) | 1.08 (inactive) | 0.938 (inactive) | 1.02 (inactive) | 0.985 (inactive) | 1.07 (inactive) | 1.23 (inactive) |
